# Experimental data as given in PubChem BioAssay.
# Active and inactive are the calls of the source.
# Experiments:
# [1] = tested on: Plasmodium falciparum Sir2 (PF13_0152, Sir2A); assay: Plasmodium falciparum Sir2A binding compounds – biochemical, small-molecule microarray, 635 nm fluorescence, primary screen (AID 1098); settings: fluorescence 635 nm, higher = more signal;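 further: score merges spot fluorescence intensity with its signal-to-noise ratio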
# [2] = probe aDKK1 binding to arrayed compounds – biochemical, biotinylated probe, 635/667 nm fluorescence, primary screen (AID 1099); settings: small-molecule microarray, higher = more signal;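 further: score merges 667nm spot fluorescence with signal to noise across triplicate slides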
# [3] = probe aCHRDL2 binding to arrayed compounds – biochemical, biotinylated probe, 635/667 nm fluorescence, primary screen (AID 1100); settings: small-molecule microarray, higher = more signal
# [4] = change in splice reporter luminescence, either direction, cell-based, HEK293, spliceosome inhibition project, primary screen (AID 1101); settings: HEK293 splicing luciferase reporter, 24 h, higher = more signal, called active from +8 up or from −8 down;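 further: HEK293 cells carrying a splicing-competent luciferase reporter gene; test concentration not given here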
# [5] = biological target: Fibroblast growth factor 10 (Homo sapiens) (UniProt O15520); assay: compounds binding fibroblast growth factor 10 – biochemical, small-molecule microarray, 635 nm fluorescence, primary screen (AID 1102); settings: FGF10 binding, fluorescence 635 nm, higher = more signal
# [6] = tested on: glycogen synthase kinase-3 (GSK3A per assay name; protocol says GSK3B); assay: compounds binding glycogen synthase kinase-3 – biochemical, small-molecule microarray, 635 nm fluorescence, GSK3A, primary screen (AID 1103); settings: fluorescence 635 nm, higher = more signal; further: the record names both GSK3A and GSK3B
# [7] = biological target: Epidermal growth factor receptor (Homo sapiens) (UniProt P00533); assay: compounds binding epidermal growth factor receptor – biochemical, small-molecule microarray, 635 nm fluorescence, primary screen (AID 1104); settings: EGFR binding, higher = more signal;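 further: score merges 667 nm emission intensity with spot signal to noise over triplicate slides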
# [8] = biological target: Follistatin-related protein 3 (Homo sapiens) (UniProt O95633); assay: compounds binding follistatin-related protein 3 – biochemical, small-molecule microarray, 635 nm fluorescence, primary screen (AID 1105); settings: FSTL3 binding, higher = more signal;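 further: score merges emission near 667 nm and signal to noise per printed spot across three slides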
# [9] = biological target: Dickkopf-related protein 1 (Homo sapiens) (UniProt O94907); assay: small molecules binding DKK1 protein – biochemical, small-molecule microarray, 635 nm fluorescence scan, primary screen (AID 1106); settings: higher = more signal;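 further: score merges emission near 667 nm with signal to noise over three replicate slides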
# [10] = tested on: Inhibin beta A chain (activin A); assay: small molecules binding activin A – biochemical, small-molecule microarray, 635 nm fluorescence scan, primary screen (AID 1107); settings: INHBA, higher = more signal;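 further: mouse activin A protein probed at 4.33 µg/mL on printed slides; score merges bound-protein fluorescence near 667 nm with spot signal-to-noise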
# [11] = tested on: Human papillomavirus type 1a protein E7 (residues 44-93); assay: small molecules binding HPV E7 44-93 – biochemical, small-molecule microarray, residues 44-93, 635 nm fluorescence, primary screen (AID 1108); settings: fluorescence 635 nm, higher = more signal;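 further: E7 fragment applied at 1 µg/mL in TBST for 1 h at 4 C; score combines spot fluorescence with its signal to noise ratio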
# [12] = hepatitis C replication reporter changes, two-sided – Huh7 cells, luciferase reporter, HCV replication inhibitor project, primary screen (AID 1109); settings: Huh7 HCV replicon luciferase reporter, 48 h; higher = more signal;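 further: huh7 hepatoma cells harbouring a luciferase neomycin HCV replicon reporter; luciferase luminescence as measure of HCV replicon replication; test concentration not given here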
# [13] = biological target: Left-right determination factor 2 (Homo sapiens) (UniProt O00292); assay: small molecules binding LEFTY2 protein – biochemical, small-molecule microarray, 635 nm fluorescence scan, primary screen (AID 1110); settings: higher = more signal
# [14] = biological target: Calmodulin-1 (Homo sapiens) (UniProt P0DP23); assay: small molecules binding calmodulin-1 with EGTA – biochemical, small-molecule microarray, Cy5-labelled CALM1, profiling panel (AID 1111); settings: Cy5-CALM1 binding fluorescence, higher = more signal;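 further: labelled calmodulin applied in Tris saline Tween buffer holding calcium plus EGTA and DTT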
# [15] = biological target: Calmodulin-1 (Homo sapiens) (UniProt P0DP23); assay: small molecules binding Ca-loaded calmodulin-1 – biochemical, small-molecule microarray, Cy5-labelled CALM1, plus calcium, artefact control for SMM control-protein annotation, profiling panel (AID 1112); settings: Cy5-CALM1 binding fluorescence, higher = more signal;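 further: score merges spot fluorescence with signal to noise from triplicate slides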
# [16] = probe aWnt5a binding to arrayed compounds – biochemical, biotinylated probe, 635/667 nm fluorescence, primary screen (AID 1113); settings: small-molecule microarray, higher = more signal;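 further: score merges 667 nm fluorescence intensity with signal-to-noise per printed feature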
# [17] = probe aShh binding to arrayed compounds – biochemical, biotinylated probe, 635/667 nm fluorescence, primary screen (AID 1114); settings: small-molecule microarray, higher = more signal;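 further: probe is biotin-labelled aShh protein from a stem cell growth factor screen; measures binding of labelled protein to compounds printed on the slide; score merges feature fluorescence at 667 nm with signal-to-noise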
# [18] = probe aNog binding to arrayed compounds – biochemical, biotinylated probe, 635/667 nm fluorescence, primary screen (AID 1115); settings: small-molecule microarray, higher = more signal;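 further: probe is biotinylated aNog protein used at 0.15 µg/mL for 1 h at 4 C; z-score combines 667 nm fluorescence of each spot with its signal to noise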
# [19] = biological target: Torsin-1A-interacting protein 1 (Homo sapiens) (UniProt Q5JTV8); assay: compound microarray binding of lysate hLAP1 – cell lysate, small-molecule microarray, COS7 lysate, 635/667 nm fluorescence, primary screen (AID 1116); settings: 635 nm fluorescence, higher = more signal
# [20] = biological target: Alpha-bungarotoxin (Bungarus multicinctus) (UniProt P60615); assay: compounds binding labelled alpha-BTX control protein – biochemical, small-molecule microarray, Alexa647 label, 635/667 nm fluorescence, artefact control for SMM control protein annotation, profiling panel (AID 1117); settings: alpha-BTX-A647 binding fluorescence, higher = more signal
# Alpha-bungarotoxin (Bungarus multicinctus), sequence (P60615 whole entry, looked up): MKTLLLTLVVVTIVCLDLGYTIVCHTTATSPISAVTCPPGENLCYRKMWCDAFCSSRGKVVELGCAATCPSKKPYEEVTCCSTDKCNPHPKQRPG
# Left-right determination factor 2 (Homo sapiens), sequence (O00292 whole entry, looked up): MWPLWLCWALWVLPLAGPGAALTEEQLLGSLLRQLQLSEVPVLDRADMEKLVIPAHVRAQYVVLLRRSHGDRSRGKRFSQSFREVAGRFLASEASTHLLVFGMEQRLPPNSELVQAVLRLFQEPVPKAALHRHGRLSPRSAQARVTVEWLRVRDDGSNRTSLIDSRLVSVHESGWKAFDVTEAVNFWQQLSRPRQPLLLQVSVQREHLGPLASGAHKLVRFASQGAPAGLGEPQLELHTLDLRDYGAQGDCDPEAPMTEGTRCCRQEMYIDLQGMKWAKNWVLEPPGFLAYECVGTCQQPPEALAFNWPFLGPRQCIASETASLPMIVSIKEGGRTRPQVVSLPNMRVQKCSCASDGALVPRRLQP
# Follistatin-related protein 3 (Homo sapiens), sequence (O95633 whole entry, looked up): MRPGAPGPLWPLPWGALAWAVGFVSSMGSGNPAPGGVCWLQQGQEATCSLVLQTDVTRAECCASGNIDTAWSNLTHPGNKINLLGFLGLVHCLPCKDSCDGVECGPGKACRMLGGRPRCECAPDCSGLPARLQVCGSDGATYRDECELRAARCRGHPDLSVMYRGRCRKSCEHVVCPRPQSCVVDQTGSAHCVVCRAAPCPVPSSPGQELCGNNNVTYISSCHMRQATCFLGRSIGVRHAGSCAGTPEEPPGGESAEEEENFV
# Fibroblast growth factor 10 (Homo sapiens), sequence (O15520 whole entry, looked up): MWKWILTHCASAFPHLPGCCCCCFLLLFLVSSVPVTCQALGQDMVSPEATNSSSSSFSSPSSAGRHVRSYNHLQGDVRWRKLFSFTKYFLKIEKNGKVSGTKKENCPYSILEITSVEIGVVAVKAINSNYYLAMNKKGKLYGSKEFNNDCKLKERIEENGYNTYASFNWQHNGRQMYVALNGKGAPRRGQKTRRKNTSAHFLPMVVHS
# Torsin-1A-interacting protein 1 (Homo sapiens), sequence (Q5JTV8 whole entry, looked up): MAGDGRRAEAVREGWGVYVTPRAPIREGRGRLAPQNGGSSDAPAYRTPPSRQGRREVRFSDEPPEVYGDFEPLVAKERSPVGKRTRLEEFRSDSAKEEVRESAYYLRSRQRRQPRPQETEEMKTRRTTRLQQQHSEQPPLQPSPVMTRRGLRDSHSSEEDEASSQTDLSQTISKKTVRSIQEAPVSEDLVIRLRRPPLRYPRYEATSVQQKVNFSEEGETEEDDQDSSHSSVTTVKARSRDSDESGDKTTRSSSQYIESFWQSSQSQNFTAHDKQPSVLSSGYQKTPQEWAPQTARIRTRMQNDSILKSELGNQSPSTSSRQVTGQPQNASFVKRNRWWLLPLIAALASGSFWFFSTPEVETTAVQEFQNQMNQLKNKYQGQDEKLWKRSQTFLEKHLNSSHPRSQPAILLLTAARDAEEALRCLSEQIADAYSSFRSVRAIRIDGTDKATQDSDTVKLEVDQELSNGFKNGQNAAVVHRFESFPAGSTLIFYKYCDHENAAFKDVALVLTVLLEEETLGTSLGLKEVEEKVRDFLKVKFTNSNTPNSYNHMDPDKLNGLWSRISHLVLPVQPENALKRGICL
# Epidermal growth factor receptor (Homo sapiens), sequence (P00533 whole entry, looked up): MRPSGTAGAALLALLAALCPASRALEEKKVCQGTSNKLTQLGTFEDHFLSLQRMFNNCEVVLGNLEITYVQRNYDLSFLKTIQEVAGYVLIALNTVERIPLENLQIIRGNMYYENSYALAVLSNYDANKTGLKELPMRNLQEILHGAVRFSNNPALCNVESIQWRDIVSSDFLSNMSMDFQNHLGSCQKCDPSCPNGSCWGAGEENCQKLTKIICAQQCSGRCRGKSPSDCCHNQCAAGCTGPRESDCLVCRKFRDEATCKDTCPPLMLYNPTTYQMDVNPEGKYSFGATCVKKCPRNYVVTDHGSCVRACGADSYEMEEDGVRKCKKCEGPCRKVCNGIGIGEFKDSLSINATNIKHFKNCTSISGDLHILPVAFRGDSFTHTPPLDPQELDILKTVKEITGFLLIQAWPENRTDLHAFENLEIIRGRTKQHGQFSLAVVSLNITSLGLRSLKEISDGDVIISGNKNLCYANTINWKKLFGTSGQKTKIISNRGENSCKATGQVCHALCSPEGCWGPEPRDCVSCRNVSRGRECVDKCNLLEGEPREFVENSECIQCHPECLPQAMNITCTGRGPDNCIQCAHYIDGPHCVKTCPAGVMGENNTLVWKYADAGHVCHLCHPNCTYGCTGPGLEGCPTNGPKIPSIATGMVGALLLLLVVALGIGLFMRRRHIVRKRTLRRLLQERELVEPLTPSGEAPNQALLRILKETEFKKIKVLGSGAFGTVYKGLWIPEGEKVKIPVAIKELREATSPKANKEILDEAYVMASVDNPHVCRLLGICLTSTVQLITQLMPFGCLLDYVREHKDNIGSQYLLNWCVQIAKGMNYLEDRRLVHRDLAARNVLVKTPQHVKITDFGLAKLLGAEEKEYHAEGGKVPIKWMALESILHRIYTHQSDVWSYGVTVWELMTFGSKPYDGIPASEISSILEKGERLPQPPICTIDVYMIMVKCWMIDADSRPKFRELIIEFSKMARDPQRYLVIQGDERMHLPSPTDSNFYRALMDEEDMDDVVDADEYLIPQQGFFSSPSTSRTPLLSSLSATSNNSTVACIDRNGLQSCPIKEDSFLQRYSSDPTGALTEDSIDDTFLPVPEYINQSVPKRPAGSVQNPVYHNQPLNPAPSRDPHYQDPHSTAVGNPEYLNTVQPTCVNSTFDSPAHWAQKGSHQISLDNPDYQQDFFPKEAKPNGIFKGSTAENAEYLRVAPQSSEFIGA
# Dickkopf-related protein 1 (Homo sapiens), sequence (O94907 whole entry, looked up): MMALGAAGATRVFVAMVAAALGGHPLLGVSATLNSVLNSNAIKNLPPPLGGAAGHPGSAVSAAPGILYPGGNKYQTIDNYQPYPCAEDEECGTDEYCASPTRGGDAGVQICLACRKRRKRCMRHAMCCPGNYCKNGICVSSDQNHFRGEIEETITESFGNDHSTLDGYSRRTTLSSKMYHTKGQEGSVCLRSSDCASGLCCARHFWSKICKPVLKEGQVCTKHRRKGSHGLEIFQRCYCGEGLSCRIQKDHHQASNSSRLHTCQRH
Compound,composite z-score [1],composite z-score [2],composite z-score [3],z-score [4],composite z-score [5],composite z-score [6],composite z-score [7],composite z-score [8],composite z-score [9],composite z-score [10],composite z-score [11],z-score [12],composite z-score [13],composite z-score [14],composite z-score [15],composite z-score [16],composite z-score [17],composite z-score [18],composite z-score [19],composite z-score [20]
COC(=O)C=CCCc1coc(C=CCNC(=O)OC)n1,0.844,0.161,-0.388,0.183 (inactive),0.789,0.643,0.867,1.07,1.16,1.3,0.565,-0.632,0.827,-0.316,-1.53,-0.0346,0.275,-0.255,0.192,-0.264
CC(C)=NO[C@H](C)c1cn([C@H](CO)Cc2ccccc2)nn1,0.618,-0.309,-0.113,1 (inactive),0.443,-0.122,0.17,-0.275,0.291,0.576,0.216,-0.463,0.13,0.0595,-0.0004,0.0438,0.0121,0.145,-0.197,-0.0691
CO[C@H]1COC(=O)[C@H](C)NC(=O)[C@@H](C)COC(=O)[C@H]2CCCN2C(=O)CC=C[C@H]1C,-0.139,-0.377,-0.823,-0.447 (inactive),0.764,0.945,0.627,0.736,1.55,-0.252,0.13,-0.328,0.663,-0.538,-1.38,-0.144,-0.24,-0.28,0.109,-0.0339
COC(=O)[C@H](C)NC(=O)CCC1CC(OC(=O)NCc2cccc3ccccc23)CC2(CCCC(COC(=O)NCC(c3ccccc3)c3ccccc3)O2)O1 (stereo not given in full),0.208,-0.0014,-0.523,0.026 (inactive),0.715,1.27,0.702,0.601,0.386,-0.396,1.32,-0.977,0.889,-0.0132,-0.265,-0.0185,-0.273,-0.0157,0.345,0.0226
CC(=O)OC[C@H]1O[C@H](C#Cc2ccccc2)C=C[C@@H]1OC(C)=O,1.27,-0.0406,-0.219,-1.92 (inactive),0.338,0.163,0.0278,0.59,0.57,0.58,-0.234,-2.92,0.711,-0.376,-0.449,-0.119,-0.124,0.115,0.288,-0.686
CCOC(=O)[C@H](Cc1ccccc1)NC(=O)CCC1CC(OC(=O)NCCc2ccc(F)cc2)CC2(CCCC(COC(=O)NCCOC)O2)O1 (stereo not given in full),0.637,0.765,-0.504,0.371 (inactive),0.984,0.614,0.856,0.969,1.13,0.163,1.4,0.686,0.529,0.276,-0.109,-0.116,0.131,0.0853,0.979,0.574
Cn1c(=O)n2n(c1=O)[C@H]1[C@H](O)[C@@H]3O[C@@H]3C(=NOCc3ccccc3)[C@H]1CC2,0.421,-0.263,-0.374,2.48 (inactive),-0.414,-0.046,-0.0492,-0.136,-0.0857,-0.241,0.729,-1.28,-0.0238,-0.17,0.33,-0.232,-0.0339,-0.0524,-0.0588,0.0868
COC(=O)CC=C[C@@H](C)[C@@H](C=NOCC[C@@H]1C=C[C@H](OC(C)=O)[C@@H](COC(C)=O)O1)NS(=O)(=O)c1ccc(C)cc1,0.133,-0.322,-0.331,-0.43 (inactive),-0.183,0.328,0.736,0.0237,0.316,0.46,-0.0642,-1.45,0.851,-0.879,-1.47,-0.0519,0.0141,-0.429,0.164,-0.0729
C[n+]1ccc(-c2ccc(CO)cc2)cc1,-1.19,0.116,0.808,1.29 (inactive),0.747,-0.435,1.51,1.6,0.953,2.16,-1.04,-0.0613,0.616,0.468,0.607,-0.117,-0.0709,-0.329,0.724,3.86
COc1cccc([C@H]2Oc3ccc(OC)cc3C(=NOC[C@@H](O)[C@H]3O[C@@H]4OC(C)(C)O[C@@H]4[C@H]3O)[C@@H]2O)c1,0.0732,-0.389,-0.511,-0.106 (inactive),0.654,0.315,0.35,0.492,0.548,-0.326,0.0743,4.33,0.583,-0.284,-0.273,-0.139,-0.304,-0.409,0.64,-0.106
CCOC(=O)[C@H](Cc1ccccc1)NC(=O)OC1CC(CCC2CC(CC)=NO2)OC2(CCCC(COC(=O)NCCC(C)C)O2)C1 (stereo not given in full),0.328,-0.246,-0.264,0.667 (inactive),0.848,0.207,0.0954,-0.127,0.0585,-0.415,0.836,-1.39,0.0791,0.426,0.0002,0.0292,-0.195,0.152,0.309,0.426
